Data published in the supplement of paper PMC10849652.
The full data set covers some 7,900 targets. This sample favours those with a hit. About 0.6% of all pairs of compound and target were hits.

Tests used:
Assay in all cases: log2 fold change, soluble protein after heating vs DMSO (PISA); higher = thermal stabilisation; K562 cells, 10 uM, 30 min; active = over 0.2 and 3.5 SD of the protein, either way, in both replicates (recomputed)
IRAK-1-4 Inhibitor I = compound: C1COCCN1CCN2C3=CC=CC=C3N=C2NC(=O)C4=CC(=CC=C4)[N+](=O)[O-] [IRAK-1-4 Inhibitor I]
How it was run: (§1)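 K562 cells (2×10^6 cells/mL) were treated with 10 μM compound for 30 min, and aliquots were heated for 3 min over 48°C-58°C. Pooled aliquots were extracted in PBS with 0.5% NP-40 at 4°C, and the supernatant after 21,000xg for 90 min was measured by TMTpro 16plex LC-MS/MS with channel sums equalised. Reported thermal stability, relative to control samples and from duplicates, is a log2 fold change.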

ibrutinib = compound: C=CC(=O)N1CCC[C@@H](n2nc(-c3ccc(Oc4ccccc4)cc3)c3c(N)ncnc32)C1 [ibrutinib]
How it was run: as §1

[1] = compound: CC(=O)c1cnc2ccc(-c3cc(Cl)c(O)c(Cl)c3)nc2c1N[C@H]1CC[C@H](CN(C)C)CC1
How it was run: as §1

ralimetinib = compound: CC(C)(C)Cn1c(N)nc2ccc(-c3[nH]c(C(C)(C)C)nc3-c3ccc(F)cc3)nc21 [ralimetinib]
How it was run: as §1

[2] = compound: CC(C)(O)CC(=O)NCCn1ccc2ncnc(Nc3ccc(Oc4cccc(C(F)(F)F)c4)c(Cl)c3)c21
How it was run: as §1

[3] = compound: CC(C)C1=C2N=C(C=C(N2N=C1)NCC3=CC=CC=C3)NCCCCCCN
How it was run: as §1

[4] = compound: CC(C)C[C@@H](C=O)NC(=O)[C@H](CC(C)C)NC(=O)[C@H](CC(C)C)NC(=O)OCc1ccccc1
How it was run: as §1

pinometostat = compound: CC(C)N(C[C@H]1O[C@@H](n2cnc3c(N)ncnc32)[C@H](O)[C@@H]1O)[C@H]1C[C@@H](CCc2nc3cc(C(C)(C)C)ccc3[nH]2)C1 [pinometostat]
How it was run: as §1

[5] = compound: CC1=C(C(CC(=O)N1)C2=CC=C(C=C2)C(F)(F)F)C(=O)NC3=C(C=C4C(=C3)C=NN4)F
How it was run: as §1

[6] = compound: CC1=C(C2=C(C=C1)C(=O)C3=CC=CC=C3N2CCCN)C
How it was run: as §1

[7] = compound: CC1=C(C=C(C=C1)NC(=O)C2=CC(=CC=C2)C(C)(C)C#N)NC3=CC4=C(C=C3)N=CN(C4=O)C
How it was run: as §1

[8] = compound: CC1=C(C=C(C=C1)NC(=O)C2=CC(=CC=C2)N(C)C)NC(=O)C3=CC=C(C=C3)O
How it was run: as §1

[9] = compound: CC1=CC=C(C=C1)SC2=C3C=C(SC3=CN=C2)C(=O)N
How it was run: as §1

[10] = compound: CC1=NC(=CC=C1)C2=C(N=C(N2)C(C)(C)C)C3=CC4=NC=CN=C4C=C3
How it was run: as §1

Nexturastat A = compound: CCCCN(Cc1ccc(C(=O)NO)cc1)C(=O)Nc1ccccc1 [Nexturastat A]
How it was run: as §1

vemurafenib = compound: CCCS(=O)(=O)Nc1ccc(F)c(C(=O)c2c[nH]c3ncc(-c4ccc(Cl)cc4)cc23)c1F [vemurafenib]
How it was run: as §1

[11] = compound: CCCS(=O)(=O)Nc1ccc(F)c(C(=O)c2c[nH]c3ncc(Cl)cc23)c1F
How it was run: as §1

[12] = compound: CCCc1cc(C)[nH]c(=O)c1CNC(=O)c1cc(-c2ccnc(N3CCN(C)CC3)c2)cc2c1cnn2C(C)C
How it was run: as §1

givinostat = compound: CCN(CC)Cc1ccc2cc(COC(=O)Nc3ccc(C(=O)NO)cc3)ccc2c1 [givinostat]
How it was run: as §1

barasertib = compound: CCN(CCCOc1ccc2c(Nc3cc(CC(=O)Nc4cccc(F)c4)[nH]n3)ncnc2c1)CCOP(=O)(O)O [barasertib]
How it was run: as §1

Measured: log2 fold change

NCL (UniProt P19338)
UniProt P19338, sequence (P19338 whole entry, looked up): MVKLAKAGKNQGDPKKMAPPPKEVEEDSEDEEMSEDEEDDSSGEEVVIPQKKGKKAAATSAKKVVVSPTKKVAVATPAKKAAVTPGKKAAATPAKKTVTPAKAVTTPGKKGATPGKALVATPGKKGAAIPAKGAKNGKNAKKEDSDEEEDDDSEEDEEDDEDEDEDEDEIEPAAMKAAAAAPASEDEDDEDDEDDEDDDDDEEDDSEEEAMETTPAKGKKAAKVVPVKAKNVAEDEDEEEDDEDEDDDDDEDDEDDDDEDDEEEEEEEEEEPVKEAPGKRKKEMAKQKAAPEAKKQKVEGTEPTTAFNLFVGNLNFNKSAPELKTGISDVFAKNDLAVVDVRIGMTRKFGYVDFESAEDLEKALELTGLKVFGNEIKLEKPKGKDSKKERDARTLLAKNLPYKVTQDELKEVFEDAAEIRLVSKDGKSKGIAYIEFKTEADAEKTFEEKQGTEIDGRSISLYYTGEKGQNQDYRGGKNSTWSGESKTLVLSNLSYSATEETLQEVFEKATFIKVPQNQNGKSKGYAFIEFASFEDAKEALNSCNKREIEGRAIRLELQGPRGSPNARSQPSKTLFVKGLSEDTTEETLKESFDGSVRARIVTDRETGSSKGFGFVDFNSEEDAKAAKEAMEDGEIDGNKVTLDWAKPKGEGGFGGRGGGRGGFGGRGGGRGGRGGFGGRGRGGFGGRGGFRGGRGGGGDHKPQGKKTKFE
inactive: IRAK-1-4 Inhibitor I -0.144 | ibrutinib 0.034 | [1] 0.118 | ralimetinib 0.166 | [2] 0.119 | [3] 0.07 | [4] 0.121 | pinometostat 0.4 | [5] 0.039 | [7] -0.017 | [8] -0.056 | [9] -0.077 | [10] -0.126 | Nexturastat A 0.275 | vemurafenib -0.139 | [11] -0.036 | [12] 0.145 | givinostat 0.085 | barasertib -0.101
active: [6] -0.891

NEDD4 isoform 4 (UniProt P46934)
UniProt P46934, sequence (P46934 whole entry, looked up): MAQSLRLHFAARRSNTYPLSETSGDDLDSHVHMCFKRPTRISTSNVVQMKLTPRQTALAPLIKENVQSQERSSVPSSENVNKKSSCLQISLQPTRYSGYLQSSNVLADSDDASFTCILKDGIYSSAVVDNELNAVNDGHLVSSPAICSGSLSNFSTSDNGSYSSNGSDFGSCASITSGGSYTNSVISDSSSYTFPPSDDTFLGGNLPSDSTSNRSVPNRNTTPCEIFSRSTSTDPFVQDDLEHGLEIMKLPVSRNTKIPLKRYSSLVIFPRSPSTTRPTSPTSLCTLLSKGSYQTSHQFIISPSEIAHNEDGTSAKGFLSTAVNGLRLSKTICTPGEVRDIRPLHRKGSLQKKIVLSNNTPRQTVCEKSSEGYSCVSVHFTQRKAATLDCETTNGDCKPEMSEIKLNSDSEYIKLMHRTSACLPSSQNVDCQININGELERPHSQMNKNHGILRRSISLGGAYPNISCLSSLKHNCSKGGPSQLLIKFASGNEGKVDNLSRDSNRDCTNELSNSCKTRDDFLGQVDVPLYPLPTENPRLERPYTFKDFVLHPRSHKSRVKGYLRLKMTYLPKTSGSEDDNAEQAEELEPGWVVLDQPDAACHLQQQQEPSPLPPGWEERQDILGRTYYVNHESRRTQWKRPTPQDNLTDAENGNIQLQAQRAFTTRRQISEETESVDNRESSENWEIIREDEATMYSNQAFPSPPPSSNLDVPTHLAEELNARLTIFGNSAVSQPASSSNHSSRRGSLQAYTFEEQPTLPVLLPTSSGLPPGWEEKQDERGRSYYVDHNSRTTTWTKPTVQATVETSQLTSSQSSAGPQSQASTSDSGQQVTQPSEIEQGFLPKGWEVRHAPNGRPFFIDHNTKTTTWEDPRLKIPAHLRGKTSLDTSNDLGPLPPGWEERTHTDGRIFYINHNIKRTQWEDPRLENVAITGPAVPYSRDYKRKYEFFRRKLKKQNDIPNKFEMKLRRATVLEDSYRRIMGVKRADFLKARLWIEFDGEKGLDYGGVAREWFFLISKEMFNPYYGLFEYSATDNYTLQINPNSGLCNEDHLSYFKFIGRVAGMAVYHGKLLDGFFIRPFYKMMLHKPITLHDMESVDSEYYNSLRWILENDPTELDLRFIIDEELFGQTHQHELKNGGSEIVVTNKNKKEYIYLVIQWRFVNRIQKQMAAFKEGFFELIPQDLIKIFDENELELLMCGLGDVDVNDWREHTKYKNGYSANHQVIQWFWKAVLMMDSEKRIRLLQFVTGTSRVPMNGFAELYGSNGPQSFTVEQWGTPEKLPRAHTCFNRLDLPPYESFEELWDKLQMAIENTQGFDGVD
inactive: IRAK-1-4 Inhibitor I 0.002 | ibrutinib -0.038 | [1] 0.02 | ralimetinib -0.014 | [2] -0.027 | [3] -0.124 | [4] 0.019 | pinometostat -0.03 | [5] -0.025 | [6] -0.065 | [7] -0.069 | [8] -0.011 | [9] -0.025 | [10] 0.047 | Nexturastat A -0.04 | vemurafenib 0.029 | [11] 0.026 | [12] 0.026 | givinostat 0.018 | barasertib 0.009

NME2P1 (UniProt O60361)
UniProt O60361, sequence (O60361 whole entry, looked up): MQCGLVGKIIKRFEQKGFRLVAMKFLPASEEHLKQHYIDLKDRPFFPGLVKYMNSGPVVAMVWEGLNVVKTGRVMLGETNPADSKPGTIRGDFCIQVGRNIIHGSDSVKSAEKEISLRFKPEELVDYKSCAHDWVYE
inactive: IRAK-1-4 Inhibitor I -0.019 | ibrutinib -0.18 | [1] -0.033 | ralimetinib 0.032 | [2] -0.024 | [3] -0.072 | [4] -0.135 | pinometostat 0.037 | [5] 0.149 | [6] 0.031 | [7] 0.06 | [8] 0.017 | [9] 0.065 | [10] 0.004 | Nexturastat A -0.164 | vemurafenib 0.038 | [11] -0.043 | [12] -0.102 | givinostat 0.09 | barasertib 0.12

MTMR14 (UniProt Q8NCE2)
UniProt Q8NCE2, sequence (Q8NCE2 whole entry, looked up): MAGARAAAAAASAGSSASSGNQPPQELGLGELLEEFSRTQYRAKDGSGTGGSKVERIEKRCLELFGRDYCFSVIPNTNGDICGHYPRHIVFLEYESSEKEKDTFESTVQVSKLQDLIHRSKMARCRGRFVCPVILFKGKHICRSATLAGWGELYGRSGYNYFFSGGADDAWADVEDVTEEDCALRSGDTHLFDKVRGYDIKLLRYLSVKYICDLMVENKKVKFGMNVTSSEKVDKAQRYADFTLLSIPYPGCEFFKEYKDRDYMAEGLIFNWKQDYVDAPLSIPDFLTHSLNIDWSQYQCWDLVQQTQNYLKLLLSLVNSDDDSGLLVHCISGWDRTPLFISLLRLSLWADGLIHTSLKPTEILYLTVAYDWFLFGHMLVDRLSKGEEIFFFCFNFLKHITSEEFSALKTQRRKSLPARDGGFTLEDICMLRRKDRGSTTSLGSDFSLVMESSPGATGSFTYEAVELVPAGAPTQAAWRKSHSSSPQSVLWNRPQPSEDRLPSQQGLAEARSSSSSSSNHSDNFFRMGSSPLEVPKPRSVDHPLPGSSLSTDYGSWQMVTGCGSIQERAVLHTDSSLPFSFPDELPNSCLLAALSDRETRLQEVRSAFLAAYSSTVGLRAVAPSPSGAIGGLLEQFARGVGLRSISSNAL
inactive: IRAK-1-4 Inhibitor I 0.027 | ibrutinib -0.069 | [1] -0.015 | ralimetinib 0.004 | [2] 0.028 | [3] -0.04 | [4] -0.004 | pinometostat -0.041 | [5] 0.06 | [6] -0.029 | [7] -0.009 | [8] -0.048 | [9] -0.004 | [10] 0.02 | Nexturastat A 0.028 | vemurafenib -0.02 | [11] 0.071 | [12] -0.016 | givinostat 0.061 | barasertib 0.019

NMD3 (UniProt Q96D46)
inactive: IRAK-1-4 Inhibitor I 0.001 | ibrutinib -0.046 | [1] 0.017 | ralimetinib -0.049 | [2] -0.104 | [3] -0.069 | [4] -0.141 | pinometostat -0.026 | [5] -0.064 | [7] 0.03 | [8] -0.061 | [9] -0.009 | [10] 0.067 | Nexturastat A -0.079 | vemurafenib 0.077 | [11] 0.03 | [12] -0.004 | givinostat -0.024 | barasertib 0.015
active: [6] -0.392

MSH3 (UniProt P20585)
inactive: IRAK-1-4 Inhibitor I -0.001 | ibrutinib -0.002 | [1] 0.054 | ralimetinib -0.053 | [2] 0.01 | [3] 0.068 | [4] 0.056 | pinometostat 0.043 | [5] 0.023 | [7] 0.029 | [8] -0.033 | [9] 0.021 | [10] -0.101 | Nexturastat A -0.015 | vemurafenib 0.019 | [11] 0.053 | [12] -0.013 | givinostat 0.002 | barasertib -0.001
active: [6] 0.27

OXSM (UniProt Q9NWU1)
UniProt Q9NWU1, sequence (Q9NWU1 whole entry, looked up): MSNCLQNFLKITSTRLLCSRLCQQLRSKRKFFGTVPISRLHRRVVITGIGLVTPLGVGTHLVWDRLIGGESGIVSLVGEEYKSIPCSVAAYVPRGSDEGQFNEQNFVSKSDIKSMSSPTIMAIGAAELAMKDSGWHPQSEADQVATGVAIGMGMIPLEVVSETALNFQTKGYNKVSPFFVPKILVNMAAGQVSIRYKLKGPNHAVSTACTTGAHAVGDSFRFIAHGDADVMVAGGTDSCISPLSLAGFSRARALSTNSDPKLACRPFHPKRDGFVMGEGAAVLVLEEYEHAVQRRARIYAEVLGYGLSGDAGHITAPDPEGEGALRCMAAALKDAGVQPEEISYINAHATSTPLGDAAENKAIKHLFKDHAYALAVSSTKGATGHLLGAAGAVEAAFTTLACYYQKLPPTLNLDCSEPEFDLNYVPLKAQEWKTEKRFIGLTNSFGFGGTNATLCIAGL
active: givinostat -0.234
inactive: IRAK-1-4 Inhibitor I 0.032 | ibrutinib 0.064 | [1] 0.017 | ralimetinib 0.008 | [2] 0.031 | [3] 0.041 | [4] -0.025 | pinometostat -0.067 | [5] -0.023 | [6] -0.011 | [7] -0.023 | [8] -0.057 | [9] 0.023 | [10] 0.003 | Nexturastat A -0.061 | vemurafenib 0.01 | [11] 0.045 | [12] -0.03 | barasertib -0.034

NR2C2 isoform 2 (UniProt P49116)
UniProt P49116, sequence (P49116 whole entry, looked up): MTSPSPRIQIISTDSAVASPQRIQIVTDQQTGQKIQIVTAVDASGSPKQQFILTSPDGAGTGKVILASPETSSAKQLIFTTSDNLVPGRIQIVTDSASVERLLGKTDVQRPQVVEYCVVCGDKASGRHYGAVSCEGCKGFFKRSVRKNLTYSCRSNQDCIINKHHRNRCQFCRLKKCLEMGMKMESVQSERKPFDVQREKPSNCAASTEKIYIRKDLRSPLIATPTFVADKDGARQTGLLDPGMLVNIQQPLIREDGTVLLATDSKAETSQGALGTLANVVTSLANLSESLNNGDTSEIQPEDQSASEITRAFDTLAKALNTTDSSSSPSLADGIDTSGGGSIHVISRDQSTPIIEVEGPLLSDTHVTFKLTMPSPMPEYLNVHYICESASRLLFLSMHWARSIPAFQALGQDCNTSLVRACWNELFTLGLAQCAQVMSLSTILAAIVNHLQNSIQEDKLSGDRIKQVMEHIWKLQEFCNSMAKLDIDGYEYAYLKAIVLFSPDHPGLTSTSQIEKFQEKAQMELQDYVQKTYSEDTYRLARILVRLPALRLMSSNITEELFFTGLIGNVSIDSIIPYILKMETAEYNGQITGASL
inactive: IRAK-1-4 Inhibitor I 0.004 | ibrutinib 0.022 | [1] -0.062 | ralimetinib -0.064 | [2] -0.048 | [3] -0.004 | [4] 0.058 | pinometostat 0.014 | [5] 0.045 | [6] -0.215 | [7] -0.017 | [8] 0.029 | [9] 0.114 | [10] -0.034 | vemurafenib -0.023 | [11] 0.03 | [12] 0.04 | givinostat -0.073 | barasertib 0.028
active: Nexturastat A -0.23

MRPS10 (UniProt P82664)
inactive: IRAK-1-4 Inhibitor I -0.024 | ibrutinib 0.02 | [1] -0.065 | ralimetinib -0.031 | [2] 0.01 | [3] -0.027 | [4] 0.066 | pinometostat 0.045 | [5] 0.041 | [6] -0.28 | [7] 0.018 | [8] 0 | [9] 0 | [10] -0.03 | Nexturastat A 0.097 | vemurafenib -0.002 | [11] 0.006 | [12] -0.046 | givinostat 0.063 | barasertib -0.051

NFYC (UniProt Q13952)
inactive: IRAK-1-4 Inhibitor I -0.023 | ibrutinib -0.042 | [1] -0.023 | ralimetinib -0.09 | [2] -0.046 | [3] 0.019 | [4] -0.061 | pinometostat -0.087 | [5] 0.046 | [7] 0.005 | [8] 0.011 | [9] -0.061 | [10] 0.019 | Nexturastat A -0.087 | vemurafenib -0.006 | [11] -0.001 | [12] -0.031 | givinostat 0.001 | barasertib 0.028
active: [6] 0.332

NDUFS8 (UniProt O00217)
UniProt O00217, sequence (O00217 whole entry, looked up): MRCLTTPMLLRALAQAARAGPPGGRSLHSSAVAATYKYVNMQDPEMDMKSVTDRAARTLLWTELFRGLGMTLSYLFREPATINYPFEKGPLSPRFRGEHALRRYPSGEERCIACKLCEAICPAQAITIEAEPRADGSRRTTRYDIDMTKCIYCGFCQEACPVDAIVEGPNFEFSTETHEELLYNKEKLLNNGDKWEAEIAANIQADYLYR
inactive: IRAK-1-4 Inhibitor I 0.087 | ibrutinib 0.034 | [1] -0.02 | ralimetinib -0.083 | [2] -0.099 | [3] -0.145 | [4] 0.017 | pinometostat 0.005 | [5] 0.034 | [6] 0.075 | [7] 0.02 | [8] 0 | [9] 0.03 | [10] 0.018 | Nexturastat A -0.136 | vemurafenib 0.02 | [11] -0.006 | [12] -0.092 | givinostat -0.014 | barasertib -0.004

NNT (UniProt Q13423)
inactive: IRAK-1-4 Inhibitor I 0.013 | ibrutinib -0.018 | [1] -0.016 | ralimetinib -0.099 | [2] -0.056 | [3] 0.016 | [4] -0.053 | pinometostat -0.029 | [5] -0.022 | [6] 0.037 | [7] 0.02 | [8] -0.004 | [9] 0.004 | [10] 0.058 | Nexturastat A -0.091 | vemurafenib 0.025 | [11] 0.016 | [12] -0.023 | givinostat 0.001 | barasertib 0.01

OSBP (UniProt P22059)
inactive: IRAK-1-4 Inhibitor I 0 | ibrutinib -0.067 | [1] -0.029 | ralimetinib -0.009 | [2] -0.076 | [3] 0.091 | [4] 0.017 | pinometostat -0.002 | [5] -0.052 | [6] 0.024 | [7] 0.098 | [8] -0.011 | [9] -0.028 | [10] 0.022 | Nexturastat A -0.073 | vemurafenib 0.015 | [11] 0.027 | [12] -0.003 | givinostat -0.052 | barasertib -0.001

OXSR1 (UniProt O95747)
inactive: IRAK-1-4 Inhibitor I 0.014 | ibrutinib -0.022 | ralimetinib 0.045 | [2] -0.115 | [3] -0.111 | [4] -0.05 | pinometostat 0.026 | [5] 0.02 | [6] 0.106 | [7] 0.019 | [8] -0.11 | [9] 0.014 | [10] 0.004 | Nexturastat A -0.021 | vemurafenib 0.037 | [11] 0.038 | [12] 0.007 | givinostat 0.055 | barasertib 0.035
active: [1] -0.341

NDUFA6 (UniProt P56556)
UniProt P56556, sequence (P56556 whole entry, looked up): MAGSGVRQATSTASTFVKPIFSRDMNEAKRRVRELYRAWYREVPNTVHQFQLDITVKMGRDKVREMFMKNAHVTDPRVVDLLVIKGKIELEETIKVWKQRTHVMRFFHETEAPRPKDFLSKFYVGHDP
inactive: IRAK-1-4 Inhibitor I -0.004 | ibrutinib -0.031 | [1] -0.092 | ralimetinib -0.046 | [2] -0.214 | [3] -0.05 | [4] -0.045 | pinometostat -0.083 | [5] -0.03 | [6] 0.175 | [7] 0.029 | [8] -0.082 | [9] 0.1 | [10] 0.125 | Nexturastat A -0.067 | vemurafenib 0.04 | [11] 0.198 | [12] -0.064 | givinostat 0.047 | barasertib 0.035

NT5DC1 (UniProt Q5TFE4)
UniProt Q5TFE4, sequence (Q5TFE4 whole entry, looked up): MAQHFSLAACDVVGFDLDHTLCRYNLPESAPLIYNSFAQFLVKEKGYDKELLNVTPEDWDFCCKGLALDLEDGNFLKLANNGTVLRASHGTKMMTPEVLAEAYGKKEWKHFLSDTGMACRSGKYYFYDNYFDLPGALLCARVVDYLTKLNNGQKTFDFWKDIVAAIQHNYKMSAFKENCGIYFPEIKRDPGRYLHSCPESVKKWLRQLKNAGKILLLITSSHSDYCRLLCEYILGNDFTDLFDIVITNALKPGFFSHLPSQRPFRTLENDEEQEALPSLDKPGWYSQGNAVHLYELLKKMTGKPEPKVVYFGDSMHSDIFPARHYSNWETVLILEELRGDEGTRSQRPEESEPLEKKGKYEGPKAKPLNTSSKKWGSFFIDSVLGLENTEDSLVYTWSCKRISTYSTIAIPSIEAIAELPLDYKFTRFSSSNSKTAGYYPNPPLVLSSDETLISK
inactive: IRAK-1-4 Inhibitor I 0.049 | ibrutinib 0.021 | [1] -0.039 | ralimetinib -0.054 | [2] -0.019 | [3] 0.02 | [4] -0.011 | pinometostat -0.024 | [5] -0.001 | [6] -0.022 | [7] 0.149 | [8] -0.018 | [9] -0.019 | [10] 0.021 | Nexturastat A -0.068 | vemurafenib -0.001 | [11] -0.016 | [12] -0.003 | givinostat 0.004 | barasertib -0.039
